The compounds below were run on ACVR2B. Conditions: concentration: 1 μM, replicates: in singlicate; n = 1.
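Note: KINOMEscan kinase panel screen.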

Row | SMILES | %Inh
1 | COc1cccc(NC(=O)NCCNc2ccnc(Nc3ccc(F)cc3)n2)c1 [GSK1379879] | 0%
2 | CS(=O)(=O)c1cccc(CNc2nc(Nc3ccc4c(c3)CCC(=O)N4)ncc2C(F)(F)F)c1 | 0%
3 | c1ccc(Oc2ccc(Nc3ccnc4cc(-c5ccc(CN6CCCCC6)o5)ccc34)cc2)nc1 [GW567143] | 0%
4 | COC(=O)Nc1nc2cc(Oc3ccc(NC(=O)Nc4cccc(SC)c4)cc3)ccc2[nH]1.Cl [GW697999] | 0%
5 | Nc1ncc(-c2ccc3nccc(-c4ccncc4)c3c2)cc1S(=O)(=O)N1CCCCC1 [GSK1693850] | 9%
6 | Cc1ccc(-c2ccc3occ(-c4ccc(S(C)=O)cc4)c3c2)nn1 (stereo not shown) | 0%
7 | CC(C)NCC(Cc1ccccc1)NC(=O)c1cc(Br)c(-c2ccnc3[nH]ccc23)s1.Cl.Cl (stereo not shown) [GSK1383281] | 0%
8 | Cc1ccc(Nc2ccnc(Nc3ccc(C)c(F)c3)n2)cc1O.Cl [GW582868] | 92.9%
9 | Nc1cccc(-c2ccc3c(N)n[nH]c3c2)c1 [GSK2193613] | 19%
10 | CN1CCN(Cc2ccc(NC(=O)Nc3ccc(N(C)c4ccnc(Nc5ccc(CS(C)(=O)=O)cc5)n4)cc3)cc2)CC1.Cl [GW827654] | 38%
11 | Cc1ccc(NC(=O)c2ccc(Cl)c(Cl)c2)cc1-c1ccc(C(=O)Nc2ccncc2)cc1 [GSK1398460] | 2%
12 | CN(c1ccc(NC(=O)N2CCN(CCCN3CCOCC3)CC2)cc1)c1ccnc(Nc2ccc(CS(C)(=O)=O)cc2)n1.Cl [GW830899] | 45%
13 | CSc1ccc(NC2=C(c3ccc(Cl)cc3)C(=O)NC2=O)cc1 [SB-317658] | 0%
14 | O=C(Nc1n[nH]c2nc(-c3ccccc3)ccc12)C1CC1 [SB-708999] | 37%
15 | COc1cc(Nc2ccnc3cc(-c4ccncc4)ccc23)cc(OC)c1OC.Cl [GW494610] | 54%
16 | Cc1ccc(O)cc1Nc1ccnc2ccc(C(C)(C)C)cc12 [GW856805] | 62%
17 | Cc1ccc(NC(=O)c2ccnc(N3CCCCC3)c2)cc1-c1ccc(C(=O)NCC2CC2)cc1 [GW775610] | 0%
18 | Cc1cc(-c2ccnc(Nc3cccc(C#N)c3)n2)cc(C)c1O [GSK1440913] | 88%
19 | Cl.Cl.NCC(NC(=O)c1cc(-c2cccnc2)c(-c2ccnc3[nH]ccc23)s1)c1ccccc1 (stereo not shown) [GSK1323434] | 0%

Row | SMILES | %Inh
20 | COc1ccc(C2=C(Nc3cccc(O)c3)C(=O)NC2=O)cc1 [SB-390766] | 0%
21 | COC(=O)Nc1nc2ccc(Oc3ccc(NC(=O)Nc4cc(C(F)(F)F)ccc4F)cc3)cc2[nH]1.Cl [GW654607] | 0%
22 | O=C(Nc1n[nH]c2nc(-c3cccc(O)c3)ccc12)C1CC1 [SB-711805] | 74%
23 | N#Cc1cnc2cc(-c3cnc(CNCCN4CCOCC4)s3)ccc2c1Nc1ccc(Oc2ccccc2)cc1 [GW664114] | 0%
24 | CN(C)CCNS(=O)(=O)c1ccc(-c2ccnc3[nH]ccc23)cc1 [GSK977620] | 0%
25 | CN(C)c1ncnc2nc[nH]c12 [SKF-31736] | 0%
26 | COc1ccc(NC(=O)c2ccoc2)cc1-c1ccc(C(=O)NCC2CC2)cc1 [GW810437] | 17%
27 | O=C(Nc1c(F)cccc1F)c1cc(C(=O)c2ccccc2F)c[nH]1 [GSK1326180] | 0%
28 | Cn1cc(-c2cnc(N)c3c(-c4ccc5c(c4)CCN5C(=O)Cc4ccccc4)csc23)cn1 [GSK2593074] | 0%
29 | O=C(O)C(F)(F)F.O=c1[nH]ccc2nc(N[C@@H]3CCNC3)nc(Nc3cc(Cl)cc(Cl)c3)c12 [GSK2188764] | 0%
30 | CN(c1ccc(NC(=O)Nc2cccc(Cl)c2)cc1)c1ccnc(N)n1.Cl [GW830707] | 0%
31 | Cn1cc(-c2ccc3c(c2)CCN3C(=O)Cc2cc(F)cc(F)c2F)c2c(N)ncnc21 [GSK2634140] | 0%
32 | CC(C)(C)c1ccc(C(=O)Nc2cn3cc(-n4ccnc4)ccc3n2)cc1 | 8%
33 | CC(C)c1nc(-c2cccc(NS(=O)(=O)c3c(F)cccc3F)c2)c(-c2ccnc(Nc3ccc(N4CCOCC4)nc3)n2)s1.Cl [GSK1723980] | 81%
34 | O=C1NC(=O)C(c2ccccc2Cl)=C1Nc1cccc(Cl)c1 [SB-342409] | 0%
35 | CCn1c(-c2nonc2N)nc2c(-c3ccccc3)ncc(OCCCN)c21.O=C(O)C(F)(F)F.O=C(O)C(F)(F)F [GSK260205] | 0%
36 | COc1ccc(C)c(Nc2ccnc(Nc3ccc(-c4cnc[nH]4)cc3)n2)c1.Cl [GW784041] | 93.3%
37 | CN(c1ccc(F)c(NC(=O)c2cccc(OC(C)(C)C#N)c2Cl)c1)c1ccc2nc(NC(=O)C3CC3)sc2n1 | 0%
